{
  "source": "PubChem BioAssay AID588342",
  "about": "(National Center for Advancing Translational Sciences (NCATS), 2011)",
  "note": "The campaign covered roughly 360,000 compounds. About 25,000 (6.9%) were called active. Not shown: some 9% with an inconclusive outcome. For the sample, actives were picked, then their nearest neighbours and some compounds at random. Unmarked numbers belong to inactive results. The call rests on the fitted dose curve; in most records, active means well fitted inhibition curve with a large enough effect; inconclusive means small, poorly fitted or top-dose-only effect; inactive means flat fitted curve, though single readings scatter. Potency means the concentration at half of the fitted maximal effect.",
  "data": [
    {"molecular_target": "Luciferin 4-monooxygenase (Photinus pyralis) (UniProt P08659)", "sequence (P08659 whole entry, looked up)": "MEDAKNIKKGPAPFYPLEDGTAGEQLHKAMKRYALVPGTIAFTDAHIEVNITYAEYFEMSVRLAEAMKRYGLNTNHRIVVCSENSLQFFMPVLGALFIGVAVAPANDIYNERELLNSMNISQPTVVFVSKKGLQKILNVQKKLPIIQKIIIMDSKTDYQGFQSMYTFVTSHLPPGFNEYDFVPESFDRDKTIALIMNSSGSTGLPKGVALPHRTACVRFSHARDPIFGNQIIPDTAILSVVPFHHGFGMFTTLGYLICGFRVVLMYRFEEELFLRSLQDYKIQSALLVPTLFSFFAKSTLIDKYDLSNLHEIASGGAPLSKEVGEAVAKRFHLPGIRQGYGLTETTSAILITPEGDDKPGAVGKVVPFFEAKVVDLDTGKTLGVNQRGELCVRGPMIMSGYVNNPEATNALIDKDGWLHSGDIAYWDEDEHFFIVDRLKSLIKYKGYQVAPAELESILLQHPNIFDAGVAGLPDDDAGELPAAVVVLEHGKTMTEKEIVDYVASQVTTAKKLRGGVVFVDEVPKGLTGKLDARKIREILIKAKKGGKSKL", "experiment": "qHTS profiling assay for firefly luciferase inhibitor/activator using purifed enzyme and Km concentrations of substrates (counterscreen for miR-21 project); further: nearly all actives have a fitted effect of over 55% in size;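 on activity change, negative = inhibition: plate controls were vehicle for no effect and reference inhibitor for full effect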", "conditions": "purified FLuc, luminescence inhibition; series mostly up to 57.5 µM; activity change, negative = inhibition: at the top concentration", "method_in_brief": "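Purified P. pyralis luciferase (10nM final) with 10uM D-luciferin and 10uM ATP (Km levels) in 50mM Tris acetate pH 7.5, 10mM Mg acetate, 0.01% Tween-20, 0.05% BSA; qHTS 6-point titration, ~60 µM downward; luminescence read.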", "units": {"activity change, negative = inhibition": "%"}, "values": [
      {"smiles": "O=S(=O)(NC1CCN(S(=O)(=O)c2ccc3c(c2)OCCO3)CC1)c1c(F)cccc1F", "activity change, negative = inhibition": -2.54},
      {"smiles": "CCC(C(=O)Nc1cccc(-c2nc3cccnc3s2)c1C)c1ccccc1", "note": "(centres undefined)", "activity change, negative = inhibition": -0.908},
      {"smiles": "Cc1ccc(C(=O)NCC(=O)OCC(=O)Nc2cccc(S(=O)(=O)N3CCCC3)c2)cc1C", "Potency": "9.53 µM (active)"},
      {"smiles": "Cc1ccccc1NC(=O)c1cc(S(=O)(=O)N2CCOCC2)cs1", "activity change, negative = inhibition": -0.63},
      {"smiles": "CCc1ccc(NC(=O)c2cc3c(=O)n(Cc4cccnc4)ccc3nc2C)cc1", "activity change, negative = inhibition": -5.95},
      {"smiles": "CC1=C(C(=O)Nc2ccccc2)C(c2ccc(C)cc2)n2nc(SCc3ccccc3C)nc2N1", "note": "(centres undefined)", "activity change, negative = inhibition": -0.97},
      {"smiles": "O=C1CC(c2ccc(F)cc2F)c2cc3c(cc2N1)OCO3", "note": "(centres undefined)", "activity change, negative = inhibition": -7.02},
      {"smiles": "CN(C)S(=O)(=O)c1cccc(NC(=O)COC(=O)c2cc(=O)[nH]c(=O)[nH]2)c1", "activity change, negative = inhibition": 1.02},
      {"smiles": "CC1CCCC(C)N1C(=O)COC(=O)COc1ccccc1C#N", "note": "(centres undefined)", "activity change, negative = inhibition": 2.51},
      {"smiles": "COc1ccccc1N1CCN(S(=O)(=O)CCNC(=O)COc2ccc(F)cc2)CC1", "activity change, negative = inhibition": -6.01},
      {"smiles": "O=C(NNS(=O)(=O)c1ccc(F)cc1)c1cnccn1", "activity change, negative = inhibition": 0.8},
      {"smiles": "Cc1ccc2nc(-c3ccc(SCC(=O)Nc4cc(C)on4)nc3)[nH]c2c1", "Potency": "0.757 µM (active)"},
      {"smiles": "Cc1nc(CN(C)C(=O)CC2C(=O)NCCN2Cc2ccc(F)cc2)cs1", "note": "(centres undefined)", "activity change, negative = inhibition": 1.85},
      {"smiles": "CC(=O)N1c2ccc(S(=O)(=O)N(C)CC(=O)N(C)Cc3ccccc3)cc2CC1C", "note": "(centres undefined)", "activity change, negative = inhibition": 4.32},
      {"smiles": "O=C(COC(=O)c1ccccn1)NNC(=O)c1ccc([N+](=O)[O-])cc1", "activity change, negative = inhibition": 2.2},
      {"smiles": "CCCCN1C(=O)c2[nH]nc(-c3ccccc3O)c2C1c1cccc(OCc2ccccc2)c1", "note": "(centres undefined)", "activity change, negative = inhibition": 1.47},
      {"smiles": "COc1cccc(/C=C/C(=O)OCC(=O)N2CCN(c3ccccc3)CC2)c1", "activity change, negative = inhibition": -1.28},
      {"smiles": "COc1ccc(S(=O)(=O)NCC(=O)NCc2cc(=O)n(C)c(=O)n2C)cc1F", "activity change, negative = inhibition": 4.13},
      {"smiles": "Cc1ccc(F)cc1S(=O)(=O)N1CCC(c2nc3ccccc3s2)CC1", "activity change, negative = inhibition": -14.2},
      {"smiles": "CCCn1c(NCc2ccccc2F)nc2ccccc21", "activity change, negative = inhibition": -15.2},
      {"smiles": "O=C(Cc1cccs1)Nc1nnc(C2CC2)s1", "activity change, negative = inhibition": -10.2},
      {"smiles": "COCc1c(N)c(C)nc(Cl)c1C#N", "Potency": "10.7 µM (active)"},
      {"smiles": "CCCCCc1ccc(-c2cn(Cc3ccc4ccccc4c3)nn2)cc1", "activity change, negative = inhibition": 1.7},
      {"smiles": "Cc1cc(-n2nc(C)cc2C)n2ncc(-c3ccccc3)c2n1", "activity change, negative = inhibition": -12.2},
      {"smiles": "CCOC(=O)c1csc(NC(=O)Nc2cccc(OC)c2)n1", "activity change, negative = inhibition": -6.53},
      {"smiles": "COc1ccccc1CNC(=O)C1CCN(C(=O)[C@@H]2Cc3ccccc3CN2)CC1", "activity change, negative = inhibition": -0.16},
      {"smiles": "Cc1ccc(NC(=O)CN2C(=O)C(c3ccc(F)cc3)=NC23CCCCCC3)c(C)c1", "activity change, negative = inhibition": 4.17},
      {"smiles": "Cc1ccc(CCNC(=O)Cn2c(-c3cccs3)cc3cc(F)ccc32)cc1", "activity change, negative = inhibition": -1.98},
      {"smiles": "CC(=O)n1c(C=Nc2ccccc2)c(O)c2ccccc21", "Potency": "16.9 µM (active)"},
      {"smiles": "COc1ccc(C(=O)Nc2ccc(C3(C#N)CCCC3)cc2)cc1OC", "Potency": "10.7 µM (active)"},
      {"smiles": "Cc1nnc(N(Cc2ccco2)C(=O)c2ccno2)s1", "activity change, negative = inhibition": -14.6},
      {"smiles": "Cc1cccc(N2CCN(C(=O)c3cnc(N4CCCC4)nc3C)CC2)c1C", "activity change, negative = inhibition": 2.04},
      {"smiles": "C/C(=N/NC(=O)c1cc(Cl)ccc1O)C12CC3CC(CC(C3)C1)C2", "Potency": "15.1 µM (active)"},
      {"smiles": "Cc1ccccc1OCC(=O)Nc1nnc(S(=O)(=O)N2CCCC2)s1", "activity change, negative = inhibition": -9.21},
      {"smiles": "Cc1c(NC(=O)C(C)(C)C)cccc1-c1nc2ccccc2s1", "Potency": "4.78 µM (active)"},
      {"smiles": "COc1ccc(CCNC(=O)CCCCn2c(=O)c3ccccc3n(Cc3ccccc3)c2=O)cc1OC", "activity change, negative = inhibition": 1.96},
      {"smiles": "O=C(CNC(=O)c1ccc(F)cc1)c1ccccc1", "Potency": "19 µM (active)"},
      {"smiles": "O=P(O)(CN1CCCCC1)CN1CCCCC1", "activity change, negative = inhibition": 3.43},
      {"smiles": "CCOc1ccc(OCC)c(NS(=O)(=O)c2ccc3[nH]c(=O)ccc3c2)c1", "activity change, negative = inhibition": -2.85},
      {"smiles": "Cc1cccc[n+]1CC(=O)c1ccccc1", "activity change, negative = inhibition": -0.244},
      {"smiles": "O=C(COC(=O)Cc1c[nH]c2ccccc12)NCCc1ccccc1", "activity change, negative = inhibition": 4.44},
      {"smiles": "Cc1ccc2c(c1)N(CC(=O)NCC1CCCO1)C(=O)CO2", "note": "(centres undefined)", "activity change, negative = inhibition": 0.178},
      {"smiles": "COc1cc(Nc2nc3ccc(Cl)cc3n3cnnc23)cc(OC)c1OC", "activity change, negative = inhibition": -3.86},
      {"smiles": "CCOc1ccc(NCCC(=O)c2ccc3c(c2)OCO3)cc1", "Potency": "21.3 µM (active)"},
      {"smiles": "O=C(CSc1nnc(-c2ccncc2)o1)NCc1ccc(Cl)cc1", "activity change, negative = inhibition": 3.75},
      {"smiles": "NS(=O)(=O)c1ccc2nc(NC(=O)C3=COCCO3)sc2c1", "Potency": "12 µM (active)"},
      {"smiles": "CCN(CC)c1ccc(C(=O)N/N=C/c2ccc(N3CCOCC3)cc2)cc1", "activity change, negative = inhibition": -6.56},
      {"smiles": "OCCNc1nc(Nc2ccc(Cl)c(Cl)c2)nc2ccccc12", "Potency": "6.01 µM (active)"},
      {"smiles": "CC(CNC(=O)c1nnc(Cc2cccc(F)c2)o1)c1ccccc1", "note": "(centres undefined)", "activity change, negative = inhibition": -1.56},
      {"smiles": "COc1ccc(Br)cc1C(=O)Nc1cccc(C)c1C", "activity change, negative = inhibition": 3.91},
      {"smiles": "CCc1ccccc1NC(=O)Cn1c(=O)n(CC2CCC(C(=O)NCCc3ccccc3)CC2)c(=O)c2ccccc21", "note": "(centres undefined)", "activity change, negative = inhibition": -6.38},
      {"smiles": "Cc1ccc(Nc2ccc3cc(S(=O)(=O)N4CCCCC4)ccc3n2)cc1F", "activity change, negative = inhibition": 4.26},
      {"smiles": "NCCCCCC(=O)N/N=C/c1ccc2nccnc2c1", "activity change, negative = inhibition": -0.587},
      {"smiles": "CCOc1cc(/C=C(/C#N)c2ccc(Cl)cc2)cc(Cl)c1OCC(=O)O", "Potency": "3.79 µM (active)"},
      {"smiles": "Nc1ccc(S(=O)(=O)Nc2nccc(/C=C/c3ccc(Br)s3)n2)cc1", "activity change, negative = inhibition": -10.2},
      {"smiles": "Cn1c(NC(=O)c2ccccc2)nc2ccccc21", "Potency": "6.75 µM (active)"},
      {"smiles": "O=C(NC(=S)Nc1ccc(NC(=O)c2cccs2)cc1)c1ccc([N+](=O)[O-])cc1", "activity change, negative = inhibition": 0.372},
      {"smiles": "CC(=O)Nc1cccc(-c2nc3ccccc3s2)c1C", "Potency": "6.01 µM (active)"},
      {"smiles": "NC(=O)Cn1cc(/C=N\\NS(=O)(=O)c2ccccc2)c2ccccc21", "activity change, negative = inhibition": -3.8},
      {"smiles": "CCOc1ccc2oc(C(=O)N(CC)CC(=O)Nc3ccc(NC(C)=O)cc3)c(C)c2c1", "activity change, negative = inhibition": -7.13},
      {"smiles": "COc1ccc(Cl)cc1NC(=O)COc1ccc2c(c1)OCO2", "activity change, negative = inhibition": 1.56},
      {"smiles": "CCn1nc(C(=O)NNC(=O)C2CSC3(C)CCC(=O)N23)c2ccccc2c1=O", "note": "(centres undefined)", "activity change, negative = inhibition": 2.68},
      {"smiles": "O=C(Nc1ccon1)c1cccc(Cl)c1", "activity change, negative = inhibition": 3.05},
      {"smiles": "COc1cccc(Cn2cc(/C=N/NC(=O)c3cc(O)cc(O)c3)c3ccccc32)c1", "Potency": "26.9 µM (active)"},
      {"smiles": "Cc1cc(C)nc(N/N=C/c2ccc([N+](=O)[O-])o2)n1", "activity change, negative = inhibition": -13.7},
      {"smiles": "CCOC(=O)c1cccc(NS(=O)(=O)c2cn(C)c(C)n2)c1", "activity change, negative = inhibition": -2.62},
      {"smiles": "Cc1ccc(C(=O)NCCSc2c(C)[nH]c3ccccc23)cc1C", "activity change, negative = inhibition": 3.87},
      {"smiles": "Cc1ccc(-c2csc(NC3OC(=O)c4ccccc43)n2)cc1", "note": "(centres undefined)", "activity change, negative = inhibition": -17.7},
      {"smiles": "O=C(Cn1nc(Cc2cccnc2)c2ccccc2c1=O)N1CCN(c2ccccc2F)CC1", "activity change, negative = inhibition": -2.35}
    ]}
  ]
}
